Results on 3 compounds are retold here after PubChem BioAssay (EPA / NIEHS).

Activity calls are given as the source filed them. Rule for the calls: active = hit-call score of the fitted dose curve at least 0.9, where 1 is the maximum; inactive = score below 0.9.

Holding throughout (conditions): mRNA level, 48 h; actives raise or lower the signal
Read-out in one test: CYP4A11 (gene 1579)
In words: LTEA_HepaRG_CYP4A11: Life Technologies and Expression Analysis (LTEA) Assay for CYP4A11 using HepaRG (AID 2283486). In short, it runs like this:
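Readout is CYP4A11 mRNA induction or suppression (qRT-PCR, ACTB/GAPDH/POLR2A normalization) in human HepaRG cells after 48 h chemical treatment, concentrations to 100 uM in 0.5% DMSO, fitted bidirectionally against vehicle.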

Read-out in test [1]: Cytochrome P450 3A4 (Homo sapiens) (UniProt P08684)
In words: LTEA_HepaRG_CYP3A4: Life Technologies and Expression Analysis (LTEA) Assay for CYP3A4 using HepaRG (AID 2283487). In short, it runs like this: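 Differentiated HepaRG cells in serum-free induction medium exposed in duplicate for 48 h to 8 half-log concentrations up to 100 uM in 0.5% DMSO. CYP3A4 mRNA measured by qRT-PCR normalized to ACTB, GAPDH and POLR2A; bidirectional fit versus DMSO.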

Read-out in test [2]: DNA damage-inducible transcript 3 (DDIT3), DDIT3 (gene 1649)
The test can be described thus: LTEA_HepaRG_DDIT3: Life Technologies and Expression Analysis (LTEA) Assay for DNA damage-inducible transcript 3 (DDIT3) using HepaRG (AID 2283488). Put shortly:
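HepaRG plated 48 h, switched to serum-free induction medium, dosed 48 h (100 uM top, half-log, 8 pts, 0.5% DMSO, n=2); RNA isolated; DDIT3 by qRT-PCR; bidirectional curve fit vs DMSO.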

Read-out in test [3]: Pro-epidermal growth factor (Homo sapiens) (UniProt P01133)
In words: LTEA_HepaRG_EGF: Life Technologies and Expression Analysis (LTEA) Assay for Epidermal growth factor (EGF) using HepaRG (AID 2283489). In short, it runs like this:
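EGF expression changes in human HepaRG cells are scored by bidirectional fitting relative to 0.5% DMSO controls. Chemicals are tested at eight half-log concentrations up to 100 uM for 48 h in serum-free induction medium.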

Read-out in test [4]: Early growth response protein 1 (EGR1) transcription factor, EGR1 (gene 1958)
The test can be described thus: LTEA_HepaRG_EGR1: Life Technologies and Expression Analysis (LTEA) Assay for Early growth response protein 1 (EGR1) transcription factor using HepaRG (AID 2283490). Put shortly:
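Read-out is EGR1 mRNA level by qRT-PCR, normalized to three housekeeping genes and analysed for gain or loss of signal against 0.5% DMSO. Source cells: human HepaRG, treated 48 h at up to 100 uM in half-log dilutions.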

Read-out in test [5]: Ezrin (EZR), EZR (gene 7430)
In words: LTEA_HepaRG_EZR: Life Technologies and Expression Analysis (LTEA) Assay for Ezrin (EZR) using HepaRG (AID 2283491). Put shortly: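 Differentiated human HepaRG cells, 48 h after plating, were exposed in serum-free induction medium for 48 hours to eight half-log concentrations up to 100 uM in 0.5% DMSO. EZR mRNA was measured by TaqMan qRT-PCR, normalized to ACTB, GAPDH and POLR2A, and fitted bidirectionally against DMSO.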

Read-out in test [6]: Cytochrome P450 3A7 (Homo sapiens) (UniProt P24462)
In words: LTEA_HepaRG_CYP3A7: Life Technologies and Expression Analysis (LTEA) Assay for CYP3A7 using HepaRG (AID 2283492). Put shortly: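 Cells were thawed, plated, cultured 48 h, then treated for a further 48 h with chemicals (eight-point half-log series from 100 uM, 0.5% DMSO). RNA was isolated and CYP3A7 expression quantified by qRT-PCR normalised to ACTB, GAPDH and POLR2A.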

Read-out in a further test: CYP3A5 (gene 1577)
The test can be described thus: LTEA_HepaRG_CYP3A5: Life Technologies and Expression Analysis (LTEA) Assay for CYP3A5 using HepaRG (AID 2283493). In short, it runs like this:
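HepaRG plated 48 h, switched to serum-free induction medium, chemicals added 48 h (max 100 uM, half-log, 0.5% DMSO). RNA isolated; CYP3A5 by TaqMan qRT-PCR. Gain/loss vs DMSO.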

Read-out in test [7]: Fatty Acid-Binding Protein 1 (FABP1), FABP1 (gene 2168)
The test can be described thus: LTEA_HepaRG_FABP1: Life Technologies and Expression Analysis (LTEA) Assay for Fatty Acid-Binding Protein 1 (FABP1) using HepaRG (AID 2283494). Put shortly: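 HepaRG, 48 h post-plating switched to serum-free induction medium, then dosed 48 h (duplicate, 8 pts, ≤100 uM, 0.5% DMSO). RNA → Fluidigm TaqMan qRT-PCR, FABP1 normed to ACTB/GAPDH/POLR2A. Bidirectional curve fit vs DMSO.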

Read-out in test [8]: Cytochrome P450 4A22 (Homo sapiens) (UniProt Q5TCH4)
In words: LTEA_HepaRG_CYP4A22: Life Technologies and Expression Analysis (LTEA) Assay for Cytochrome P450 4A22 (CYP4A22) using HepaRG (AID 2283495). Put shortly: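 Cryopreserved HepaRG cells, plated and cultured 48 h, then switched to serum-free induction medium and treated 48 h (duplicates, up to 100 uM, half-log steps, 0.5% DMSO). Expression change of CYP4A22 was fitted bidirectionally against vehicle.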

Read-out in test [9]: Cytochrome P450 7A1 (Homo sapiens) (UniProt P22680)
The test can be described thus: LTEA_HepaRG_CYP7A1: Life Technologies and Expression Analysis (LTEA) Assay for Cytochrome P450 7A1 (CYP7A1) using HepaRG (AID 2283496). In short, it runs like this: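 HepaRG cells plated 48 h, then switched to serum-free induction medium and exposed in duplicate for 48 h to 8-point half-log series from 100 uM in 0.5% DMSO. CYP7A1 mRNA by qRT-PCR (TaqMan), normalized to ACTB/GAPDH/POLR2A; bidirectional fit versus DMSO.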

Read-out in test [10]: Glutathione S-Transferase (GSTA2), GSTA2 (gene 2939)
The test can be described thus: LTEA_HepaRG_GSTA2: Life Technologies and Expression Analysis (LTEA) Assay for Glutathione S-Transferase (GSTA2) using HepaRG (AID 2283497). Put shortly:
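HepaRG, 48 h dosing, 8-pt half-log CRC from 100 uM, 0.5% DMSO vehicle, n=2; RNA → Fluidigm TaqMan qRT-PCR; GSTA2 vs ACTB/GAPDH/POLR2A; gain/loss fit vs DMSO.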

Read-out in test [11]: growth arrest and DNA damage 45 (GADD45G), GADD45G (gene 10912)
In words: LTEA_HepaRG_GADD45G: Life Technologies and Expression Analysis (LTEA) Assay for growth arrest and DNA damage 45 (GADD45G) using HepaRG (AID 2283499). Put shortly:
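Human hepatic HepaRG line treated 48 h with chemicals (eight concentrations, half-log steps from 100 uM); transcript induction or repression of GADD45G scored by qRT-PCR versus DMSO vehicle.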

Read-out in test [12]: Glutamate-cysteine ligase regulatory (GCLM), GCLM (gene 2730)
The test can be described thus: LTEA_HepaRG_GCLM: Life Technologies and Expression Analysis (LTEA) Assay for Glutamate-cysteine ligase regulatory (GCLM) using HepaRG (AID 2283500). Put shortly: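 Cells were plated, cultured 48 h, switched to serum-free induction medium, then dosed in duplicate for 48 h at eight half-log concentrations up to 100 uM. RNA was then profiled by qRT-PCR; gain or loss versus DMSO was fitted.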

Read-out in test [13]: Heat shock 70 kDa protein 1 (HSPA1A), gene 3303
The test can be described thus: LTEA_HepaRG_HSPA1A: Life Technologies and Expression Analysis (LTEA) Assay for Heat shock 70 kDa protein 1 (HSPA1A) using HepaRG (AID 2283502). In short, it runs like this: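 Readout is HSPA1A transcript level by microfluidic qRT-PCR, normalized to three housekeeping genes and analysed for gain or loss of signal relative to 0.5% DMSO. Human HepaRG cultures received test chemicals for 48 h at up to 100 uM.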

Read-out in test [14]: Hypoxia-inducible factor 1-alpha (Homo sapiens) (UniProt Q16665)
The test can be described thus: LTEA_HepaRG_HIF1A: Life Technologies and Expression Analysis (LTEA) Assay for Hypoxia-inducible factor 1 (HIF1A) Trancription factor using HepaRG (AID 2283503). In short, it runs like this:
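Differentiated HepaRG cells in serum-free induction medium exposed 48 h, in duplicate, to 8-point half-log series from 100 uM in 0.5% DMSO. HIF1A mRNA measured by TaqMan qRT-PCR, normalized to ACTB/GAPDH/POLR2A, fitted bidirectionally versus DMSO.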

Read-out in test [15]: 3-Hydroxy-3-Methylglutaryl-CoA Synthase 2 (HMGCS2), HMGCS2 (gene 3158)
The test can be described thus: LTEA_HepaRG_HMGCS2: Life Technologies and Expression Analysis (LTEA) Assay for 3-Hydroxy-3-Methylglutaryl-CoA Synthase 2 (HMGCS2) using HepaRG (AID 2283504). In short, it runs like this: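 Expression of HMGCS2 in human HepaRG liver cells is measured by qRT-PCR 48 h after dosing (highest 100 uM, half-log series, 0.5% DMSO). Values come from bidirectional concentration-response fitting with DMSO as baseline.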

Read-out in a further test: HGF (gene 3082)
In words: LTEA_HepaRG_HGF: Life Technologies and Expression Analysis (LTEA) Assay for Hepatocyte Growth Facto (HGF) using HepaRG (AID 2283505). Put shortly:
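Gain or loss of HGF mRNA in human HepaRG liver cells after 48 h chemical exposure; eight concentrations up to 100 uM with 0.5% DMSO vehicle, quantified by TaqMan qRT-PCR.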

Read-out in test [16]: Glutamate-cysteine ligase catalytic (GCLC), GCLC (gene 2729)
In words: LTEA_HepaRG_GCLC: Life Technologies and Expression Analysis (LTEA) Assay for Glutamate-cysteine ligase catalytic (GCLC) using HepaRG (AID 2283498). In short, it runs like this:
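Read-out is GCLC transcript level by Fluidigm-based TaqMan qRT-PCR, normalized to three housekeeping genes and fitted in both directions relative to 0.5% DMSO. Human HepaRG cells received chemicals for 48 h, up to 100 uM.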

Read-out in test [17]: Glutathione S-transferase M3 (GSTM3), GSTM3 (gene 2947)
The test can be described thus: LTEA_HepaRG_GSTM3: Life Technologies and Expression Analysis (LTEA) Assay for Glutathione S-transferase M3 (GSTM3) using HepaRG (AID 2283501). Put shortly:
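Changes in GSTM3 expression, an oxidative-stress marker, were scored by bidirectional curve fitting against 0.5% DMSO vehicle. Human HepaRG cultures received chemicals for 48 h in duplicate, highest concentration 100 uM with half-log dilutions.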

Sequence of Hypoxia-inducible factor 1-alpha (Homo sapiens) (Q16665 whole entry, looked up): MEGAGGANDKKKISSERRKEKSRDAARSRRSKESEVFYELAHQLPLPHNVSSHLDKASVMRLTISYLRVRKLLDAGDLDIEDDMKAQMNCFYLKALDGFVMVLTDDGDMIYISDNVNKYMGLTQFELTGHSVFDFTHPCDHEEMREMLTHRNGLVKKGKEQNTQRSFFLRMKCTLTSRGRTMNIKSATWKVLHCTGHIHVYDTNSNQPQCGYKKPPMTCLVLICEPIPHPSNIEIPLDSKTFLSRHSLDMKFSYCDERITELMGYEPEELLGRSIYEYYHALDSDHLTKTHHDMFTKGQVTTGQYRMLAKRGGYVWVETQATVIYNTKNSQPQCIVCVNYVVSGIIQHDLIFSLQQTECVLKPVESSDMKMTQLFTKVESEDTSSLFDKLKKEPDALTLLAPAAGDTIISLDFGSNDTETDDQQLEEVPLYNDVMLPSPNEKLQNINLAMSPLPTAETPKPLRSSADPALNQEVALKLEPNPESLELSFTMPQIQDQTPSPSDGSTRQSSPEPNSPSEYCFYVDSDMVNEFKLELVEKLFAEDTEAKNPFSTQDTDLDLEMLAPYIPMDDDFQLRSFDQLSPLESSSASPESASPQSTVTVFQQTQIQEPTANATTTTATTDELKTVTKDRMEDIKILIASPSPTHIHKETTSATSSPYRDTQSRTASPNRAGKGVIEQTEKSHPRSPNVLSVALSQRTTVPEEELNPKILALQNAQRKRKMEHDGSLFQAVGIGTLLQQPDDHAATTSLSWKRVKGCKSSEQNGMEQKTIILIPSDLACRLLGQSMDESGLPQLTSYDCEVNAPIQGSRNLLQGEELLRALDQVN
Sequence of Cytochrome P450 3A4 (Homo sapiens) (P08684 whole entry, looked up): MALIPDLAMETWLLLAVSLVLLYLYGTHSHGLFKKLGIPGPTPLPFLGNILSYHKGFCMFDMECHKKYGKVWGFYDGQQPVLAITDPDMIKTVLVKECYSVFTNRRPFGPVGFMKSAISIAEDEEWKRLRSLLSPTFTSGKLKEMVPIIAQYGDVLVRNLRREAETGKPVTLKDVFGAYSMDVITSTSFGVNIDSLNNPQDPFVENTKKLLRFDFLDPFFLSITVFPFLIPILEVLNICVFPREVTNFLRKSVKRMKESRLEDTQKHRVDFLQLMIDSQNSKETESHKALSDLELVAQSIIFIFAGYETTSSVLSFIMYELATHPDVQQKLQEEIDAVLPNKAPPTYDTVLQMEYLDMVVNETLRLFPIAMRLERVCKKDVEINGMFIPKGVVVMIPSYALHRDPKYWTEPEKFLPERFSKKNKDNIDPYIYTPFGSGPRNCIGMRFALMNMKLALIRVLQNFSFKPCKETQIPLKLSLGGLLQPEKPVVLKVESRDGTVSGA
Sequence of Cytochrome P450 3A7 (Homo sapiens) (P24462 whole entry, looked up): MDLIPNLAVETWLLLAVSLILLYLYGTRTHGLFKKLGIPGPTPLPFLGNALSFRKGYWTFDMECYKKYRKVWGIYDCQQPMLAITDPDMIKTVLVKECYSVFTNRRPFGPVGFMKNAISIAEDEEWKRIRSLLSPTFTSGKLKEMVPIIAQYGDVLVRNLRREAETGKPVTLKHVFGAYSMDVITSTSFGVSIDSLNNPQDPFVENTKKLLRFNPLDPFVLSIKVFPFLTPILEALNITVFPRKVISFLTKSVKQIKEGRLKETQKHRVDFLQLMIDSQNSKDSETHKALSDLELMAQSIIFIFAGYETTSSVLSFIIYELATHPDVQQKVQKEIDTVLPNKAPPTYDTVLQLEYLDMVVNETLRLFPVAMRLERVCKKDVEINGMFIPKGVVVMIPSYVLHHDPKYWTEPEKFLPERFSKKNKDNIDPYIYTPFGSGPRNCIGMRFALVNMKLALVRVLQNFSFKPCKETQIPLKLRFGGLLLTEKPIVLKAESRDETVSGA

As for `CC1=C2C[C@H]3[C@@H](CC=C4C[C@@H](O)CC[C@@]43C)[C@@H]2CC[C@]12O[C@@H]1C[C@H](C)CN[C@H]1[C@H]2C`, the outcome (in the test with CYP4A11 (gene 1579); in test [1]; in [2]; in [3]; in [4]; in test [5]) was inactive. Also, the compound was classed as inactive (in test [6]; in the test with CYP3A5 (gene 1577); in [7]; in [8]; in test [9]; in [10]). Moreover, the call (in test [11]; in test [12]; in test [13]; in [14]; in test [15]; with HGF (gene 3082)) was inactive.
In the case of `CCCCCCCCCC[N+](C)(C)CCCCCCCCCC`, the AC50 with CYP4A11 (gene 1579) is 26.3 µM (active); in test [1], 63.1 µM (active); in test [2], 74 µM (active); in test [4] it was 94.6 µM (active); in test [5], 80.9 µM (active); in test [8], 25.5 µM (active). In addition, the concentration at half-maximal activity (AC50) was 74.5 µM (active) in test [10]; 83.7 µM (active) in test [16]; 82.7 µM (active) in test [14]; 77.4 µM (active) in test [15]; 50 µM (active) with HGF (gene 3082). Also, the compound was called inactive (in test [3]; in test [6]; in the test with CYP3A5 (gene 1577); in [7]; in test [9]; in [12]). Also, in [13], the compound was called inactive.
Consider `Nn1cnnc1`, for which the compound was classed as inactive (in the test with CYP4A11 (gene 1579); in test [1]; in test [2]; in test [3]; in test [4]; in [5]). Moreover, the result (in [6]; with CYP3A5 (gene 1577); in test [7]; in [8]; in test [9]; in [10]) was inactive. The compound was classed as inactive in test [16], in [12], in test [17], in [13], in test [14] and in test [15]. The outcome with HGF (gene 3082) was inactive.

Usually AC50 stands for the concentration at which the activity in the assay is half-maximal.
